Bioassay records from PubChem BioAssay.
Nrf2 ARE act: qHTS of Nrf2 Activators. AREc32 ARE-luciferase reporter (MCF7-derived line), luminescence, 24 h. Potency, µM (highest dose often 46.1 µM), for the others: at the highest dose activation, most hits filed as activators. 410,000 tested, 0.31% active. AID 624171, 2012; also: % of control where 0% means no effect; nearly all actives have a fitted effect of over 65% in size
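Luminescent ARE reporter assay in AREc32_Fluc cells: overnight plating at 37 deg C, 24 hr compound incubation, Steady-Glo added, 30 min RT before reading.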
A549 tox-1: Nrf2 qHTS screen for inhibitors: counterscreen for cytotoxicity | A549 ARE-Fluc cells, CellTiter-Fluor viability, 18-24 h | Potency, µM (titrated, usually from 46 µM), without a hit: top-dose activity change, negative = cytotoxicity, hits mostly inhibitors | 390,000 tested, 0.16% active; also: % is scaled to controls: 0 for no effect and ±100 for the full control effect
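A549 ARE_Fluc cells in 5% FBS OPTI-MEM were exposed to compounds in concentration-response for 18-24 h at 37 deg C. Viability was read by CellTiter-Fluor fluorescence (Ex 405/Em 525) after 30 min, before the luciferase read.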
TGFb SMAD3 inh: qHTS for Inhibitors of TGF-b. HepG2 CAGA-GFP TGF-b/SMAD3 reporter, GFP fluorescence, 18 h; TGF-beta stimulated, 500 pg/mL final. AID 588855, 2011. 410,000 tested, 1.2% active. Potency, µM (top dose mostly 46.1 µM), inactives show top-dose activity, negative = inhibition, actives largely listed as inhibitors; also: % is scaled to controls: 0 for no effect and ±100 for the full control effect; nearly all actives have a fitted effect of over 65% in size
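Per well, imaged GFP fluorescence of HEPG2 CAGA-GFP cells gives the signal; cells get compound, then TGF-beta (500 pg/mL final), 18 h at 37 degrees C; %Activity versus -TGF-beta and +DMSO controls.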
Nrf2 inh: Nrf2 qHTS screen for inhibitors. 360,000 tested, 2.1% active. Potency, µM (doses to about 46 µM), inactives show at the top dose activity change, negative = inhibition, actives largely listed as inhibitors. A549 ARE-Fluc reporter, luciferase luminescence, 18-24 h. AID 504444, 2011; also: % is scaled to controls: 0 for no effect and ±100 for the full control effect; nearly all actives have a fitted effect of over 60% in size
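In this cell-based qHTS, ARE-driven firefly luciferase in A549 cells reports Nrf2 activity; the luminescent signal after BugLite lysis is the measured value, with a prior CellTiter-Fluor read for cell health.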
HepG2 viability: qHTS for Inhibitors of TGF-b: Cytotox Counterscreen | Potency, µM (series often up to 46.1 µM), inactives show at the highest dose activity change, negative = cytotoxicity, most hits filed as cytotoxic | 410,000 tested, 0.76% active | HepG2 CAGA-GFP viability, ATP luminescence, 18 h | AID 588856, 2011
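CellTiter-Glo luminescence gave cytotoxicity after 18 hours at 37 degrees C. The cells were HepG2 CAGA-GFP in 1% FBS DMEM, stimulated with 500 pg/mL TGF-beta after compound addition. %Activity was normalised to no-cell wells (complete cell-killing) and DMSO (no toxicity), and curves were fitted and classified.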
FLuc enzyme inh: Nrf2 qHTS screen for inhibitors: Purified Fluc Biochemical Counterscreen for Hit Validation | shares compounds with Nrf2 inh | purified firefly luciferase, luminescence inhibition | Potency, µM (top dose mostly 57.5 µM), inactives show at the highest dose activity change, negative = inhibition, hits mostly inhibitors | 1,400 tested, 4% active | AID 720522, 2013; also: % is scaled to controls: 0 for no effect and ±100 for the full control effect; nearly all actives have a fitted effect of over 65% in size
Target sequence (P08659 whole entry, looked up): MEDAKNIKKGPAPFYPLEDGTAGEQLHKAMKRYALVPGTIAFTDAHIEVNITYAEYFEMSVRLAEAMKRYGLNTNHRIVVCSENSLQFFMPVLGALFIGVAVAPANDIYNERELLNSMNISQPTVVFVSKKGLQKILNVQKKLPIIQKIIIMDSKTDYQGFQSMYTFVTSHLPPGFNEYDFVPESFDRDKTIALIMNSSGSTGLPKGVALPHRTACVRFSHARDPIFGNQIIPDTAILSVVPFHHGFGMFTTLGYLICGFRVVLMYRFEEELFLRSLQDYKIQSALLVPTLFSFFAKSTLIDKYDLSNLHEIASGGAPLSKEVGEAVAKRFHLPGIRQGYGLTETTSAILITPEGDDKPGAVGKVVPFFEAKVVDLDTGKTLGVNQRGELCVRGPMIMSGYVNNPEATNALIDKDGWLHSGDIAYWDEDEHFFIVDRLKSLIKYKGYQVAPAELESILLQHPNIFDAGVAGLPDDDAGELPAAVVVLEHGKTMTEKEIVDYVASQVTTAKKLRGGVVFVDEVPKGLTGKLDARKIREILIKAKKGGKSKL
A549 tox-2: Nrf2 qHTS screen for inhibitors: A549 ARE-Fluc Cytotoxicity Counterscreen for Hit Validation; shares compounds with Nrf2 inh; Potency, µM (titrated, usually from 46.1 µM), for inactives: at the highest dose activity change, negative = cytotoxicity, hits mostly inhibitors; 1,400 tested, 2% active; A549 ARE-Fluc cells, cytotoxicity counterscreen;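 also: cells exposed to compounds for 18 to 24 hours; % is scaled to controls: 0 for no effect and ±100 for the full control effect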
Nrf2 ARE inh: Nrf2 qHTS screen for inhibitors: Nrf2 A549 ARE-Fluc Confirmation Assay for Hit Validation. 1,400 tested, 74% active. Potency, µM (highest dose often 46.1 µM), inactives show at the top dose activity change, negative = inhibition, hits mostly inhibitors. shares compounds with Nrf2 inh. AID 720524, 2013. A549 ARE-firefly luciferase reporter, luminescence; also: % is scaled to controls: 0 for no effect and ±100 for the full control effect; nearly all actives have a fitted effect of over 65% in size
An asterisk follows results filed as active; ? = inconclusive; / = no result shown. An excerpt weighted towards active compounds, which were near 3.6% of everything screened. Calls follow the shape of the dose curve; as a rule, active = well fitted curve in the direction sought with a large enough effect; inconclusive = small, poorly fitted or top-dose-only effect, or another doubt; inactive = no such curve, though single readings can be large; an effect the other way counts as inactive or inconclusive. Potency is read from the fitted curve at half-maximal effect.

SMILES	Nrf2 ARE act	A549 tox-1	TGFb SMAD3 inh	Nrf2 inh	HepG2 viability	FLuc enzyme inh	A549 tox-2	Nrf2 ARE inh
Cc1csc2c(N3CCN(C(=S)Nc4ccc(C(F)(F)F)cc4)CC3)ncnc12	9.2%	5.1%	?	?	-33.7%	/	/	/
OCCN1CCN(CC/C=C2/c3ccccc3CSc3ccccc32)CC1	3.4%	-1.4%	?	0.0%	-60.3%	/	/	/
CC(=O)C1(O)CCC2C3CC(C)C4=CC(=O)C=CC4(C)C3(F)C(O)CC21C (centres undefined)	0.3%	-5.6%	?	0.0326µM*	-4.3%	1.7%	-0.8%	0.0651µM*
Cc1nn(C)c(C)c1CN(Cc1nc(CCC(C)C)no1)C(C)C	0.2%	-9.3%	?	1.3µM*	-20.7%	-2.3%	-1.9%	?
CCS(=O)(=O)c1ccc(C(=O)N2CCN(c3nc4c(OC)ccc(C)c4s3)CC2)cc1	0.8%	-15.0%	?	/	-31.8%	/	/	/
CC12C=CC(=O)C=C1CCC1C3CCC(O)(C(=O)CO)C3(C)CC(O)C12F (centres undefined)	2.4%	-4.9%	-7.9%	0.0103µM*	-1.5%	4.2%	-8.2%	0.0103µM*
COc1ccc(OC)c(CCNC(=O)C(C)n2nc(C)c3c(C)n(-c4ccc(C)cc4)nc3c2=O)c1 (centres undefined)	-0.8%	?	?	6.51µM*	-20.6%	-0.8%	?	3.66µM*
CCc1ccc(NC(=O)N(CCN2CCOCC2)C2CCN(C(C)=O)CC2)cc1	0.6%	-2.0%	-4.0%	-7.3%	-1.6%	/	/	/
O=S(=O)(c1ccc(NC(=S)NCCC(c2ccccc2)c2ccccc2)cc1)N1CCOCC1	1.1%	?	?	4.11µM*	-21.0%	-11.6%	-24.8%	?
C[C@H]1C[C@H]2[C@@H]3CCC4=CC(=O)C=C[C@]4(C)[C@@]3(Cl)[C@@H](O)C[C@]2(C)[C@@]1(O)C(=O)CO	0.7%	-22.9%	-7.2%	0.0146µM*	-25.2%	3.2%	-9.9%	0.0146µM*
COC(=O)COc1ccc2oc(=O)cc(-c3cc4cccc(OC)c4o3)c2c1	-0.6%	0.3%	8.0%	3.9%	4.4%	/	/	/
CC(C)(C)CC(C)(C)N=C1Nc2ccccc2N[C@]12C[C@H]1CCCC(=O)N3CC[C@@H](C2)[C@@H]13	/	/	?	/	-23.8%	/	/	/
Cc1ccc(C(=O)Nc2nc(-c3ccccn3)cs2)cc1S(=O)(=O)N1CCOCC1	0.1%	?	?	8.2µM*	-28.1%	10.7µM*	?	1.64µM*
Cc1c(NS(=O)(=O)c2cccc(C(=O)NCc3ccco3)c2)c(=O)n(-c2ccccc2)n1C	1.1%	3.1%	-2.2%	-11.5%	-12.1%	/	/	/
CCC(C)N(C(=O)CSc1ncnc2sccc12)C1CCS(=O)(=O)C1 (centres undefined)	-0.5%	-2.2%	-29.2%	-22.8%	-28.1%	/	/	/
CSc1nc(C)cc(SCC(=O)Nc2ccc(Cl)cc2Cl)n1	-0.4%	2.3%	-13.2%	-10.9%	-5.2%	/	/	/
